Measurements taken from PubChem BioAssay AID1159580 (chemical genetic matrix, 2015).
The whole screen tested about 5,500 compounds, of which about 2,000 (36%) were called active. Another 18% or so got no clear call; they are omitted. Cut-off read from the data, not from the text of the source: active = normalized growth mostly below about 0.91 (no sharp cut-off); inconclusive = no clear call, values can overlap the other calls; inactive = mostly above about 0.92. The list shows a part of the results.

Assay: chemical genetic growth profiling, strain panel (AID 1159580);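 note: tested at 20 µM; growth read once vehicle control cultures reached saturation at 30 °C; 1 = growth at the plate median or of vehicle wells; lower values mean less growth of the strain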
Details: S. cerevisiae deletion strains, growth OD
[1] = locus YAL040C, strain CLN3, stronger effect = lower value
[2] = locus YCL061C, strain MRC1 (second series), stronger effect = lower value
[3] = locus YDR363W, strain ESC2, stronger effect = lower value
[4] = locus YER002W, strain NOP16, stronger effect = lower value
[5] = locus YJR075W, strain HOC1, stronger effect = lower value
[6] = locus YMR263W, strain SAP30, stronger effect = lower value
[7] = locus YNL197C, strain WHI3, stronger effect = lower value
[8] = locus YNL224C, strain SQS1, stronger effect = lower value
[9] = locus YNL322C, strain KRE1, stronger effect = lower value
[10] = locus YOR083W, strain WHI5 (second series), stronger effect = lower value
[11] = locus YPL241C, strain CIN2, stronger effect = lower value

Measured: normalized growth

O=C1NCN(c2ccccc2)C12CCN(CCCC(c1ccc(F)cc1)c1ccc(F)cc1)CC2
inactive: locus YAL013W, strain DEP1, stronger effect = lower value 1.01 | [1] 0.995 | [2] 1 | locus YDR150W, strain NUM1, stronger effect = lower value 0.987 | [3] 0.992 | [4] 1.03 | [5] 0.998 | [6] 1 | locus YNL128W, strain TEP1, stronger effect = lower value 1.05 | locus YNL153C, strain GIM3, stronger effect = lower value 0.982 | [7] 1.09 | [8] 1.07 | [9] 1 | [10] 1.09 | [11] 1

O=C(CCCN1CCC2(CC1)C(=O)N(CCc1ccc(N=C=S)cc1)CN2c1ccccc1)c1ccc(F)cc1
inactive: [1] 1.04 | [2] 0.982 | [3] 0.972 | [4] 1.03 | locus YGR229C, strain SMI1, stronger effect = lower value 0.984 | [5] 0.968 | [6] 0.987 | locus YMR307W, strain GAS1, stronger effect = lower value 0.982 | locus YNL175C, strain NOP13, stronger effect = lower value 1 | [7] 1.02 | [8] 1.05 | [9] 0.948 | [10] 1.08 | locus YPL055C, strain LGE1, stronger effect = lower value 0.916 | [11] 0.984
